One may read the AC50 as the concentration giving half of the maximal activity seen.

Experimental findings from PubChem BioAssay (EPA / NIEHS) are described below.

Structures are written as SMILES. Active and inactive are the calls of the source. How the source made its calls: active means hit-call score of the fitted dose curve at least 0.9, where 1 is the maximum; inactive means score below 0.9.

Test [1] is described as follows: ATG_CMV_CIS: Attagene CIS-FACTORIAL HepG2 Assay for human CMV (Internal Marker) (AID 2282928).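 Further: endpoint acts as a background internal control marker rather than a target.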 The conditions noted are these: HepG2 CMV promoter reporter, transcription factor profiling; actives raise or lower the signal. An outline of the steps:
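Endogenous transcription factor activity read in HepG2 via transfected cis-promoter reporter units. After 24 h dosing, reporter mRNA measured by RT-PCR/capillary electrophoresis; gain or loss of signal fit relative to DMSO.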

Test [2] is described as follows: ATG_DR4_LXR_CIS: Attagene CIS-FACTORIAL HepG2 Assay for human Liver X Receptor (LXR), DR4 submotif (AID 2282929). The conditions noted are these: HepG2 Attagene DR4 cis-reporter, mRNA transcription; actives raise or lower the signal. An outline of the steps:
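After transient transfection with multiplexed cis-promoter reporter units, HepG2 cells received test chemicals for 24 h. Reporter mRNA induction, detected by fluorescence after RT-PCR and capillary electrophoresis, was scored relative to DMSO.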

The nature of test [3]: ATG_AP_2_CIS: Attagene CIS-FACTORIAL HepG2 Assay for human Activator Protein 2 (AP-2) (AID 2282932). The conditions noted are these: HepG2 AP-2 cis-reporter, Attagene transcription factor profiling; actives raise or lower the signal. An outline of the steps:
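HepG2, transient MRTU transfection, cis-regulated reporters; 24 h compound exposure; RNA isolated, RT-PCR, 6-FAM labelling, HpaI digest, CE fluorescence. DMSO = negative control/baseline, bidirectional fit.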

The target of test [4] is Transcription factor E2F1 (Homo sapiens) (UniProt Q01094). As to the kind of experiment: ATG_E2F_CIS: Attagene CIS-FACTORIAL HepG2 Assay for human E2F Transcription Factor 1 (AID 2282935). The conditions noted are these: HepG2 Attagene cis-reporter, E2F reporter RNA transcripts; actives raise or lower the signal. An outline of the steps: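 Cis-element reporter mRNA induction in transiently transfected HepG2, 24 h exposure. Activity fitted in both directions relative to DMSO negative control.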

Test [5] is described as follows: ATG_M_61_CIS: Attagene CIS-FACTORIAL HepG2 Assay for M61 Transcription Factor (Internal Marker) (AID 2282937). The conditions noted are these: HepG2 Attagene CIS-FACTORIAL M61 internal marker reporter; actives raise or lower the signal. In a few lines:
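Using transiently transfected HepG2 liver cells, reporter transcript levels were assessed 24 h post-dosing by RT-PCR and capillary electrophoresis. Changes in either direction were fitted relative to DMSO controls.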

A short description of test [6]: ATG_EGR_CIS: Attagene CIS-FACTORIAL HepG2 Assay for human Early Growth Response 1 (EGR1) (AID 2282938). The conditions noted are these: HepG2 Attagene CIS-FACTORIAL EGR reporter mRNA; actives raise or lower the signal. An outline of the steps: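 Fluorescent capillary-electrophoresis signal of reporter cDNA fragments serves as read-out. HepG2 cells bear transiently transfected cis-promoter reporter units and are exposed 24 h; gain- or loss-of-signal is fitted against DMSO.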

Test [7] is described as follows: ATG_Ets_CIS: Attagene CIS-FACTORIAL HepG2 Assay for human Erythroblast Transformation Specific (ETS) (AID 2282941). The conditions noted are these: HepG2 ETS cis-reporter transcription, actives raise or lower the signal. In a few lines: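 Steps: transfect HepG2 with multiple reporter units; treat compound 24 h; isolate RNA, DNase-treat, reverse-transcribe; PCR-amplify, label with 6-FAM, digest with HpaI; separate by capillary electrophoresis. Activity fitted both directions versus DMSO.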

The target in test [8] is Hepatocyte nuclear factor 3-beta (Homo sapiens) (UniProt Q9Y261). Nature of the test: ATG_FoxA2_CIS: Attagene CIS-FACTORIAL HepG2 Assay for human Forkhead box A2 (FOXA2) (AID 2282942). The conditions noted are these: HepG2 cis-reporter transcription factor activity, 24 h; actives raise or lower the signal. An outline of the steps: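 Fluorescence signal of reporter cDNA fragments, separated by capillary electrophoresis, reflects endogenous transcription factor activity in transfected HepG2 after 24 h. Both increases and decreases fitted against DMSO.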

Test [9] is described as follows: ATG_FoxO_CIS: Attagene CIS-FACTORIAL HepG2 Assay for human Forkhead box O (FoxO) (AID 2282943). The conditions noted are these: HepG2 Attagene cis-reporter, FoxO element, mRNA; actives raise or lower the signal. An outline of the steps: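 Human hepatoma HepG2 cells carry transiently introduced reporter transcription units controlled by cis promoter elements. Chemical treatment lasted 24 h, and mRNA signal was compared with DMSO.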

A short description of test [10]: ATG_GATA_CIS: Attagene CIS-FACTORIAL HepG2 Assay for human GATA Binding Protein (AID 2282944). The conditions noted are these: HepG2 GATA cis-element reporter, Attagene multiplex mRNA; actives raise or lower the signal. An outline of the steps: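 Measures endogenous transcription factor-driven reporter mRNA in HepG2 cells transiently carrying cis-regulated constructs. 24 h dosing; RNA via oligo(dT) reverse transcription, PCR, HpaI digestion, capillary electrophoresis; fitted relative to DMSO.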

Test [11] can be described thus: ATG_ISRE_CIS: Attagene CIS-FACTORIAL HepG2 Assay for human Interferon Regulatory Factor 1 (IRF1) binding to an Interferon-Stimulated Response Element (ISRE) (AID 2282948). The conditions noted are these: HepG2 ISRE cis-reporter (Attagene), mRNA transcription readout; actives raise or lower the signal. In a few lines:
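Transfected HepG2 (multiple reporter transcription units, cis elements) dosed 24 h. RNA → oligo(dT) RT → PCR → 6-FAM primer extension → HpaI → CE. DMSO = negative control/baseline.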

A short description of test [12]: ATG_M_32_CIS: Attagene CIS-FACTORIAL HepG2 Assay for M32 Transcription Factor (Internal Marker) (AID 2282949).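 Further: background control marker of the multiplexed CIS panel rather than a real target.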 The conditions noted are these: HepG2 Attagene cis-factorial M32 reporter, mRNA; actives raise or lower the signal. In a few lines: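 Fluorescent capillary electrophoresis peaks of HpaI-digested, FAM-labelled RT-PCR reporter products give the signal. Source: transiently transfected human liver HepG2 cells, 24 h after chemical dosing; bidirectional fitting against DMSO.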

Test [13] can be described thus: ATG_MRE_CIS: Attagene CIS-FACTORIAL HepG2 Assay for human Metal Responsive Element (MRE) (AID 2282954). The conditions noted are these: HepG2 MRE cis-reporter transcription, Attagene multiplex; actives raise or lower the signal. An outline of the steps:
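Transient MRTU transfection of HepG2 (FuGene 6); 24 h dosing; total RNA → oligo(dT) RT, PCR, 6-FAM primer extension, HpaI cut, CE. Bidirectional fit vs DMSO.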

The target of test [14] is Paired box protein Pax-6 (Homo sapiens) (UniProt P26367). Nature of the test: ATG_Pax6_CIS: Attagene CIS-FACTORIAL HepG2 Assay for human Paired Box 6 (PAX6) (AID 2282956). The conditions noted are these: HepG2 CIS-FACTORIAL PAX6 reporter transcription, RNA readout; actives raise or lower the signal. An outline of the steps: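 Transient MRTU transfection of HepG2 → compound exposure 24 h → TriZol RNA, oligo(dT) RT → PCR, 6-FAM primer extension, HpaI cut → capillary electrophoresis; activity fitted both directions against DMSO.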

A short description of test [15]: ATG_PXRE_CIS: Attagene CIS-FACTORIAL HepG2 Assay for human Pregnane X Receptor Element (PXRE) (AID 2282957). The conditions noted are these: HepG2 Attagene CIS-FACTORIAL PXRE reporter, mRNA; actives raise or lower the signal. In a few lines:
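Cis-element reporter mRNA in human hepatoma HepG2 cells is measured 24 h post-dosing by RT-PCR, primer-extension labeling and capillary electrophoresis; gain or loss of signal is fitted relative to DMSO.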

The nature of test [16]: ATG_Sox_CIS: Attagene CIS-FACTORIAL HepG2 Assay for human SRY-box transcription factor (SOX) (AID 2282960). The conditions noted are these: HepG2 Attagene cis-factorial SOX reporter, mRNA; actives raise or lower the signal. In a few lines:
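Using transiently transfected HepG2 cells, reporter transcription driven by cis elements was assessed 24 h after dosing. Signal was fluorescence of capillary-separated RT-PCR products, with DMSO defining baseline activity.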

Test [17] can be described thus: ATG_SREBP_CIS: Attagene CIS-FACTORIAL HepG2 Assay for human Sterol Regulatory Element Binding (SREBP) (AID 2282962). The conditions noted are these: HepG2 Attagene cis-factorial SREBP reporter, mRNA; actives raise or lower the signal. In a few lines:
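Transfected HepG2 (cis-regulated reporter library, endogenous TFs) → compound 24 h → total RNA → oligo(dT) RT → reporter-specific PCR → FAM primer extension, HpaI cut → CE fluorescence. Fit bidirectional vs DMSO.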

A short description of test [18]: ATG_TCF_b_cat_CIS: Attagene CIS-FACTORIAL HepG2 Assay for human T-Cell-Factor with beta-catenin (TCF/b-cat) (AID 2282965). The conditions noted are these: HepG2 TCF/beta-catenin cis-reporter transcription, actives raise or lower the signal. In a few lines: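 Measured: reporter mRNA in HepG2 transiently transfected with cis-promoter reporter units, 24 h after chemical addition. Fitting was bidirectional, DMSO as negative control.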

Test [19] is described as follows: ATG_TAL_CIS: Attagene CIS-FACTORIAL HepG2 Assay for human TAL Basal Promoter (AID 2282966).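 Further: background control endpoint measuring basal TAL promoter reporter mRNA not a specific factor.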 The conditions noted are these: HepG2 Attagene cis-factorial TAL promoter reporter; actives raise or lower the signal. In a few lines:
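In this cell-based multiplex, HepG2 liver cells bearing cis-promoter reporter constructs are dosed for 24 hours. Total RNA is reverse-transcribed and amplified, labelled fragments are sized by capillary electrophoresis, and signal changes are fitted bidirectionally versus DMSO.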

Test [20] in a line: ATG_TGFb_CIS: Attagene CIS-FACTORIAL HepG2 Assay for human Transforming Growth Factor (TGF) (AID 2282967). The conditions noted are these: HepG2 Attagene CIS TGFb reporter, mRNA transcription; actives raise or lower the signal. In a few lines:
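After a 24-hour incubation with compound, transfected HepG2 cells were lysed for RNA; reporter cDNA was amplified, fluorescently end-labeled and separated by CE. DMSO served as baseline for bidirectional fits.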

Paired box protein Pax-6 (Homo sapiens), sequence (P26367 whole entry, looked up): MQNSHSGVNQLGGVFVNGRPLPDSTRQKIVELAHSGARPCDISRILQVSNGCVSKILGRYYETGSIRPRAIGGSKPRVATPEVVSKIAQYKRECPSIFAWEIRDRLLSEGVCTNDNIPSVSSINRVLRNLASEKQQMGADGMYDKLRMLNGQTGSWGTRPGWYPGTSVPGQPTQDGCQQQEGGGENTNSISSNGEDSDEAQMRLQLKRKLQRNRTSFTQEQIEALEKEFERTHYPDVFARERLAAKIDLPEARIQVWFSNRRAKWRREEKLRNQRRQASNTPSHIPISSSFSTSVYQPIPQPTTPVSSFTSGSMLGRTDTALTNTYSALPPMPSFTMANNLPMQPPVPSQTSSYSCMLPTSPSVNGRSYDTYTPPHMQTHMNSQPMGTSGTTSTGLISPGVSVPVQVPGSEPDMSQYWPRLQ
Transcription factor E2F1 (Homo sapiens), sequence (Q01094 whole entry, looked up): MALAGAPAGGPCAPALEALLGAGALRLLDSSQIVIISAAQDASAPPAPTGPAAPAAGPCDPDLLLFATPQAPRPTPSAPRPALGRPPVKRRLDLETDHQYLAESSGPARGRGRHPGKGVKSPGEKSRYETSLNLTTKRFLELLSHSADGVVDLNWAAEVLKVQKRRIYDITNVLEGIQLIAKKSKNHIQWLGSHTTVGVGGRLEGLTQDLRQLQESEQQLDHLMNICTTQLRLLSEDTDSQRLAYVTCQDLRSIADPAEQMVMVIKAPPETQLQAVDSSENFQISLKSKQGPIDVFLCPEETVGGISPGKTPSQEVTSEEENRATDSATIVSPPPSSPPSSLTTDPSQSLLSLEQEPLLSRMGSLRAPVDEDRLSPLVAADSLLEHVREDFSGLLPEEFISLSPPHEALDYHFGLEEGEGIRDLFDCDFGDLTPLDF
Hepatocyte nuclear factor 3-beta (Homo sapiens), sequence (Q9Y261 whole entry, looked up, the tested form may be a part): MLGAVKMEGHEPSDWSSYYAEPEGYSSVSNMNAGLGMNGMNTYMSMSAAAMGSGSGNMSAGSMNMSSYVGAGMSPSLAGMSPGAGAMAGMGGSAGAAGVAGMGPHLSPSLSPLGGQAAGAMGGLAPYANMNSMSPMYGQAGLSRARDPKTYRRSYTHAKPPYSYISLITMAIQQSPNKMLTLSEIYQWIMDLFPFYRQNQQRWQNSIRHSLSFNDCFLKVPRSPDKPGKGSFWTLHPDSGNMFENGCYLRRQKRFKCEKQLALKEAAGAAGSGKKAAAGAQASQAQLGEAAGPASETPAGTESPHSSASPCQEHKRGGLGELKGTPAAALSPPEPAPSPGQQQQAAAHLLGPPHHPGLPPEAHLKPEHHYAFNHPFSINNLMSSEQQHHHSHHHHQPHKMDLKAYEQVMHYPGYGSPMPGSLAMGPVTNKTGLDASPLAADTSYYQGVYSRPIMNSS

As for `Oc1cc(Cl)ccc1Cl`, the molecule was called inactive in test [1], in test [2], in test [3], in test [4], in [5] and in test [6]. Also, the outcome in [7], in test [8], in test [9], in [10], in test [11] and in [12] was inactive. In addition, the molecule was classed as inactive in test [13], in test [14], in [16], in test [17], in test [18] and in test [19]. Moreover, in test [20], the outcome was inactive. In test [15], the concentration at half-maximal activity (AC50) is 27.6 µM (active).
Consider `C=CC(=O)OC`, for which the call in [1], in test [2], in test [3], in test [4], in [5] and in test [6] was inactive. Also, the outcome in test [7], in test [8], in test [9], in test [10], in test [11] and in [12] was inactive. The result in test [13], in test [14], in test [15], in test [16], in [17] and in test [18] was inactive. In addition, the molecule was classed as inactive in test [19] and in test [20].
On to `O=C1C=CC(=O)C=C1`, for which the outcome in test [1], in test [2], in test [3], in test [4], in test [5] and in test [6] was inactive. The result in test [7], in test [8], in [9], in test [10], in [11] and in test [12] was inactive. The call in test [13], in test [14], in [16], in test [17], in test [18] and in [19] was inactive. In addition, the call in test [20] was inactive. In test [15], the AC50 is 26.4 µM (active).
As to `C[N+](C)(C)CC(=O)O`, the call in test [1], in [2], in test [3], in test [4], in test [5] and in [6] was inactive. The molecule was classed as inactive in [7], in test [8], in test [9], in [10], in test [11] and in [12]. For the same molecule, the outcome in [13], in test [14], in [15], in test [16], in [17] and in [18] was inactive. Further, the call in test [19] and in test [20] was inactive.
`CN1C[C@H](C(=O)N[C@]2(C)O[C@@]3(O)[C@@H]4CCCN4C(=O)[C@H](Cc4ccccc4)N3C2=O)C=C2c3cccc4[nH]cc(c34)C[C@H]21`: the molecule was classed as inactive in [1], in test [2], in test [3], in test [4], in [5] and in test [6]. Besides, the result in test [7], in test [8], in test [9], in test [10], in test [11] and in test [12] was inactive. Also, the molecule was called inactive in test [13], in test [14], in test [16], in test [19] and in [20]. In addition, the results for the AC50 in test [15], in [17] and in test [18] were 0.445 µM (active), 16.4 µM (active) and 94.2 µM (active), respectively.
As to `C=C(Cl)CCl`, the molecule was classed as inactive in test [1], in [2], in [3], in test [4], in test [5] and in test [6]. For the same molecule, the outcome in [7], in [8], in [9], in test [10], in [11] and in test [12] was inactive. Moreover, the molecule was called inactive in test [13], in [14], in test [16], in test [17], in [18] and in [19]. Further, the molecule was classed as inactive in test [20]. Besides, in test [15], the half-maximal activity concentration (AC50) was 52 µM (active).
Take `CCOC(=O)N(C)N=O`: the molecule was classed as inactive in [1], in test [2], in [3], in test [4], in [5] and in test [6]. Moreover, the molecule was called inactive in test [7], in test [8], in [9], in test [10], in test [11] and in test [12]. In addition, the molecule was called inactive in test [13], in test [14], in test [16], in [17], in [18] and in test [19]. In test [20], the molecule was called inactive. Further, the AC50 in test [15] was 26.1 µM (active).
